# In the supplement of paper PMC8728848:
# Only a selection was taken, and the strongest signals are over-represented in it overall.
# Legend:
# Assay in all cases: glycan array binding signal (z-score within array); higher = stronger binding
# Details in all cases: glycan notation: IUPAC condensed, linker removed
# [1] = molecular target: Fuc(a1-2)Gal(b1-3)[Fuc(a1-4)]GlcNAc(b1-3)[Fuc(a1-3)[Gal(b1-4)]GlcNAc(b1-6)]Gal(b1-4)Glc
# Method in brief: (§1)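 Columns mapping to the same glycan were averaged after glycan names were converted to IUPAC-condensed notation. The data come from 3228 arrays in the Consortium for Functional Glycomics database, limited to those with an available protein sequence. Binding is reported as a within-array Z-score averaged across arrays of one protein sequence and across linkers.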
# [2] = molecular target: Fuc(a1-2)Gal(b1-4)Fuc(a1-3)]GlcNAc(b1-2)Man(a1-3)[Fuc(a1-2)Gal(b1-4)[Fuc(a1-3)]GlcNAc(b1-2)Man(a1-6)]Man(b1-4)GlcNAc(b1-4)GlcNAc
# Method in brief: as §1
# [3] = molecular target: Fuc(a1-2)Gal(b1-4)[Fuc(a1-3)]GlcNAc(b1-3)Gal(b1-4)[Fuc(a1-3)]GlcNAc
# Method in brief: as §1
# [4] = molecular target: Fuc(a1-2)Gal6S(b1-4)Glc
# Method in brief: as §1
# [5] = molecular target: Fuc(a1-2)[Gal(a1-3)]Gal(b1-3)GlcNAc(b1-2)Man(a1-3)[Fuc(a1-2)[Gal(a1-3)]Gal(b1-3)GlcNAc(b1-2)Man(a1-6)]Man(b1-4)GlcNAc(b1-4)GlcNAc
# Method in brief: as §1
# [6] = molecular target: Fuc(a1-2)[Gal(a1-3)]Gal(b1-4)Glc
# Method in brief: as §1
# [7] = molecular target: Fuc(a1-2)[Gal(a1-3)]Gal(b1-4)GlcNAc(b1-2)Man(a1-3)[Fuc(a1-2)[Gal(a1-3)]Gal(b1-4)GlcNAc(b1-2)Man(a1-6)]Man(b1-4)GlcNAc(b1-4)GlcNAc
# Method in brief: as §1
# [8] = molecular target: Fuc(a1-2)[GalNAc(a1-3)]Gal(b1-4)[Fuc(a1-3)]GlcNAc
# Method in brief: as §1
# [9] = molecular target: Fuc(a1-3)[Gal(b1-4)]GlcNAc(b1-3)Gal(b1-3)[Fuc(a1-4)]GlcNAc
# Method in brief: as §1
# [10] = molecular target: Fuc(a1-3)[Gal(b1-4)]GlcNAc(b1-3)GalNAc
# Method in brief: as §1
# [11] = molecular target: Fuc(a1-3)[Gal(b1-4)]GlcNAc6S
# Method in brief: as §1
# [12] = molecular target: Fuc(a1-4)GlcNAc
# Method in brief: as §1
# [13] = molecular target: Fuc(b1-3)GlcNAc
# Method in brief: as §1
# [14] = molecular target: Gal(a1-4)Gal(b1-3)GlcNAc(b1-2)Man(a1-3)[Gal(a1-4)Gal(b1-3)GlcNAc(b1-2)Man(a1-6)]Man(b1-4)GlcNAc(b1-4)GlcNAc
# Method in brief: as §1
# [15] = molecular target: Gal(b1-2)Gal
# Method in brief: as §1
# [16] = molecular target: Gal(b1-3)GalNAc(a1-3)[Fuc(a1-2)]Gal(b1-4)GlcNAc
# Method in brief: as §1
# [17] = molecular target: Gal(b1-3)GlcNAc(b1-3)Gal(b1-4)Glc
# Method in brief: as §1
# [18] = molecular target: Gal(b1-3)[Fuc(a1-4)]GlcNAc(b1-3)Gal(b1-3)[Fuc(a1-4)]GlcNAc
# Method in brief: as §1
# [19] = molecular target: Gal(b1-3)[Fuc(a1-4)]GlcNAc(b1-6)GalNAc
# Method in brief: as §1
# [20] = molecular target: Gal(b1-4)GlcNAc(b1-2)Man(a1-6)[Man(a1-3)]Man(b1-4)GlcNAc(b1-4)GlcNAc
# Method in brief: as §1
# [21] = molecular target: Gal(b1-4)GlcNAc(b1-3)Gal(b1-4)GlcNAc
# Method in brief: as §1
# [22] = molecular target: Gal(b1-4)GlcNAc(b1-3)Gal(b1-4)GlcNAc(b1-2)Man(a1-3)[Gal(b1-4)GlcNAc(b1-3)Gal(b1-4)GlcNAc(b1-2)Man(a1-6)]Man(b1-4)GlcNAc(b1-4)GlcNAc
# Method in brief: as §1
# [23] = molecular target: Gal(b1-4)GlcNAc(b1-3)Gal(b1-4)GlcNAc(b1-3)Gal(b1-4)GlcNAc(b1-3)Gal(b1-4)GlcNAc(b1-3)Gal(b1-4)GlcNAc(b1-2)[Gal(b1-4)GlcNAc(b1-3)Gal(b1-4)GlcNAc(b1-3)Gal(b1-4)GlcNAc(b1-3)Gal(b1-4)GlcNAc(b1-3)Gal(b1-4)GlcNAc(b1-6)]Man(a1-6)[Gal(b1-4)GlcNAc(b1-3)Gal(b1-4)GlcNAc(b1-3)Gal(b1-4)GlcNAc(b1-3)Gal(b1-4)GlcNAc(b1-3)Gal(b1-4)GlcNAc(b1-2)Man(a1-3)]Man(b1-4)GlcNAc(b1-4)[Fuc(a1-6)]GlcNAc
# Method in brief: as §1
# [24] = molecular target: Gal(b1-4)GlcNAc(b1-3)[GlcNAc(b1-6)]Gal(b1-4)GlcNAc
# Method in brief: as §1
# [25] = molecular target: Gal(b1-4)GlcNAc(b1-6)[Gal(b1-4)GlcNAc(b1-3)]GalNAc
# Method in brief: as §1
# [26] = molecular target: Gal3S(b1-3)[Fuc(a1-4)]GlcNAc
# Method in brief: as §1
# [27] = molecular target: GalNAc(a1-3)GalNAc
# Method in brief: as §1
# [28] = molecular target: GalNAc(b1-3)GalNAc
# Method in brief: as §1
# [29] = molecular target: GalNAc(b1-4)Gal(b1-4)Glc
# Method in brief: as §1
# [30] = molecular target: GalNAc(b1-4)GlcNAc
# Method in brief: as §1
# [31] = molecular target: GalNAc(b1-4)GlcNAc(b1-2)Man(a1-3)[GalNAc(b1-4)GlcNAc(b1-2)Man(a1-6)]Man(b1-4)GlcNAc(b1-4)GlcNAc
# Method in brief: as §1
# [32] = molecular target: GalNAc3S(b1-4)[Fuc(a1-3)]GlcNAc
# Method in brief: as §1
# [33] = molecular target: GlcNAc(b1-2)Man(a1-3)[GlcNAc(b1-2)Man(a1-6)]Man(b1-4)GlcNAc(b1-4)[Fuc(a1-6)]GlcNAc
# Method in brief: as §1
# [34] = molecular target: GlcNAc(b1-2)[GlcNAc(b1-6)]Man(a1-6)[GlcNAc(b1-2)Man(a1-3)]Man(b1-4)GlcNAc(b1-4)GlcNAc
# Method in brief: as §1
# [35] = molecular target: GlcNAc(b1-3)Gal(b1-4)GlcNAc(b1-2)[GlcNAc(b1-3)Gal(b1-4)GlcNAc(b1-6)]Man(a1-6)[GlcNAc(b1-3)Gal(b1-4)GlcNAc(b1-2)Man(a1-3)]Man(b1-4)GlcNAc(b1-4)GlcNAc
# Method in brief: as §1
# [36] = molecular target: Kdn(a2-3)Gal(b1-4)[Fuc(a1-3)]GlcNAc
# Method in brief: as §1
# [37] = molecular target: Neu5Ac(a2-3)Gal(b1-3)GlcNAc(b1-6)GalNAc
# Method in brief: as §1
# [38] = molecular target: Neu5Ac(a2-3)Gal(b1-4)GlcNAc(b1-2)[Neu5Ac(a2-3)Gal(b1-4)GlcNAc(b1-4)]Man(a1-3)[GlcNAc(b1-4)][Neu5Ac(a2-3)Gal(b1-4)GlcNAc(b1-2)[Neu5Ac(a2-3)Gal(b1-4)GlcNAc(b1-6)]Man(a1-6)]Man(b1-4)GlcNAc(b1-4)GlcNAc
# Method in brief: as §1
# [39] = molecular target: Neu5Ac(a2-3)Gal(b1-4)GlcNAc(b1-3)Gal(b1-4)[Fuc(a1-3)]GlcNAc
# Method in brief: as §1
# [40] = molecular target: Neu5Ac(a2-6)Gal(b1-4)GlcNAc(b1-2)Man(a1-6)[Gal(b1-4)GlcNAc(b1-2)Man(a1-3)]Man(b1-4)GlcNAc(b1-4)GlcNAc
# Method in brief: as §1
# [41] = molecular target: Neu5Ac(a2-6)Gal(b1-4)GlcNAc(b1-3)Gal(b1-4)GlcNAc(b1-3)GalNAc
# Method in brief: as §1
# [42] = molecular target: Neu5Ac(a2-6)GlcNAc(b1-4)GlcNAc(b1-4)GlcNAc
# Method in brief: as §1
# [43] = molecular target: Neu5Ac(a2-8)Neu5Ac(a2-8)Neu5Ac
# Method in brief: as §1
# [44] = molecular target: Neu5Ac9Ac(a2-3)Gal(b1-4)GlcNAc
# Method in brief: as §1
# [45] = molecular target: Neu5Gc(a2-8)Neu5Ac(a2-3)Gal(b1-4)GlcNAc
# Method in brief: as §1
# [46] = molecular target: Neu5Gc(a2-8)Neu5Gc(a2-3)Gal(b1-4)GlcNAc
# Method in brief: as §1
binder,measurement,setting,value
"XTP3-B-MRH2 (Homo sapiens), Q96DZ1 (protein) EFLSGSYCFRGGVGWWKYEFCYGKHVHQYHEDKDSGKTSVVVGTWNQEEHIEWAKKNTARAYHLQDDGTQTVRMVSHFYGNGDICDITDKPRQVTVKLKCKESDSPHAVTVYMLEPHSCQYILGVESPVICKILDTA",glycan array binding signal (z-score),[1],2.32
same,glycan array binding signal (z-score),[2],2.2
same,glycan array binding signal (z-score),[3],-0.464
same,glycan array binding signal (z-score),[4],0.258
same,glycan array binding signal (z-score),[5],2.72
same,glycan array binding signal (z-score),[6],1.19
same,glycan array binding signal (z-score),[7],2.95
same,glycan array binding signal (z-score),[8],-0.177
same,glycan array binding signal (z-score),[9],-2.1
same,glycan array binding signal (z-score),[10],-0.079
same,glycan array binding signal (z-score),[11],-0.412
same,glycan array binding signal (z-score),[12],2.2
same,glycan array binding signal (z-score),[13],-0.321
same,glycan array binding signal (z-score),[14],0.355
same,glycan array binding signal (z-score),[15],-0.575
same,glycan array binding signal (z-score),[16],0.353
same,glycan array binding signal (z-score),[17],0.052
same,glycan array binding signal (z-score),[18],3.38
same,glycan array binding signal (z-score),[19],-0.084
same,glycan array binding signal (z-score),[20],2.47
same,glycan array binding signal (z-score),[21],0.386
same,glycan array binding signal (z-score),[22],3.21
same,glycan array binding signal (z-score),[23],-0.908
same,glycan array binding signal (z-score),[24],0.199
same,glycan array binding signal (z-score),[25],0.934
same,glycan array binding signal (z-score),[26],0.892
same,glycan array binding signal (z-score),[27],5.08
same,glycan array binding signal (z-score),[28],-1.03
same,glycan array binding signal (z-score),[29],-0.842
same,glycan array binding signal (z-score),[30],2.09
same,glycan array binding signal (z-score),[31],-0.025
same,glycan array binding signal (z-score),[32],0.236
same,glycan array binding signal (z-score),[33],-0.201
same,glycan array binding signal (z-score),[34],1.7
same,glycan array binding signal (z-score),[35],0.276
same,glycan array binding signal (z-score),[36],-0.353
same,glycan array binding signal (z-score),[37],1.44
same,glycan array binding signal (z-score),[38],-1.25
same,glycan array binding signal (z-score),[39],-0.481
same,glycan array binding signal (z-score),[40],-0.687
same,glycan array binding signal (z-score),[41],-0.693
same,glycan array binding signal (z-score),[42],0.385
same,glycan array binding signal (z-score),[43],0.237
same,glycan array binding signal (z-score),[44],-0.6
same,glycan array binding signal (z-score),[45],0.283
same,glycan array binding signal (z-score),[46],2.85
